# In the library only some 11% were active in any assay of this set; here they are far more common.
# Pf growth 48h – Primary qHTS for delayed death inhibitors of the malarial parasite plastid, 48 hour incubation; Potency, µM (highest dose often 28.7 µM), hits mostly inhibitors; actives 5.9% (n = 310,000); P. falciparum luciferase growth in erythrocytes, 48 h; AID 504832, 2011
#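 Luminescence readout; reporter = integrated firefly luciferase in P. falciparum. RBC culture at 2% hematocrit, 0.1% parasitemia final, 37 C/5% CO2; decreased signal taken as growth inhibition.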
# AmpC inh no detg – qHTS Inhibitors of AmpC Beta-Lactamase (assay without detergent); P00811; Potency, µM (titrated, usually from 57.1 µM), hits mostly inhibitors; AmpC nitrocefin hydrolysis, absorbance 480 nm, 0.0001% Triton; actives 0.52% (n = 330,000); also: nearly all actives have a fitted effect of over 20% in size
# Target sequence (P00811 whole entry, looked up): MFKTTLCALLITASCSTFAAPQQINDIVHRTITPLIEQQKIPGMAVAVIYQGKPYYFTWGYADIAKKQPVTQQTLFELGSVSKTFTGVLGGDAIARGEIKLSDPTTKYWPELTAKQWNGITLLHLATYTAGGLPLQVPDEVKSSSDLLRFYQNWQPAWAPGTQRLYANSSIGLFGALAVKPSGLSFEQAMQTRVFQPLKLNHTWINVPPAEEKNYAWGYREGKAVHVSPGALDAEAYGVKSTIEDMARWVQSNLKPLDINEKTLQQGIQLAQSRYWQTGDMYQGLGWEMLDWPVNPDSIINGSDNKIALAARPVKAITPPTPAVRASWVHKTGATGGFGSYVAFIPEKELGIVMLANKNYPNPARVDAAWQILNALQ
#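 AmpC (5.3 nM in the dispensed reagent) in 20 mM phosphate pH 7.0 with 0.01% (detergent screen) or 0.0001% Triton X-100 was preincubated with compounds for 15 min at room temperature. Nitrocefin was then added from an 800 uM solution, and hydrolysis was followed at 480 nm.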
# AmpC detergent – qHTS Inhibitors of AmpC Beta-Lactamase (assay with detergent) | P00811 | AmpC hydrolysis of nitrocefin, absorbance 480 nm, 0.01% Triton | Potency, µM (top dose mostly 114 µM), actives largely listed as inhibitors | actives 0.041% (n = 370,000) | AID 485294, 2010; also: nearly all actives have a fitted effect of over 25% in size
#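 AmpC (5.3 nM in the dispensed reagent) in 20 mM phosphate pH 7.0 with 0.01% (detergent screen) or 0.0001% Triton X-100 was preincubated with compounds for 15 min at room temperature. Nitrocefin was then added from an 800 uM solution, and hydrolysis was followed at 480 nm.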
# Pf growth 96h – Primary qHTS for delayed death inhibitors of the malarial parasite plastid, 96 hour incubation; P. falciparum luciferase reporter growth, 96 h; Potency, µM (top dose mostly 28.7 µM), hits mostly inhibitors; actives 6.9% (n = 320,000); AID 504834, 2011
#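 96 h incubation, 37 C, 5% CO2, of luciferase-reporter P. falciparum-infected RBCs (2% hematocrit, 0.05% parasitemia final) with test compounds; endpoint luminescence.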
# HCV inhibitor – qHTS Assay for Inhibitors of Hepatitis C Virus (HCV); Huh7.5.1 HCVcc-Cre infection, luciferase reporter, 44 h; Potency, µM (highest dose often 41.8 µM), usual class: inhibitors; actives 3.4% (n = 340,000)
#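 A cell-based infection assay in which seeded cells (1,000 per well) receive test compound after 4 h, are inoculated with HCVcc-Cre at approximately 0.5 moi, and are incubated 44 h before luminescence detection.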
# AMA1 RON2 block – qHTS for Inhibitors of AMA1-RON; Towards Development of Antimalarial Drug Lead: Primary Screen; Plasmodium falciparum AMA1 (3D7) - RON2 peptide interaction; AlphaScreen AMA1-biotinylated RON2 peptide binding; Potency, µM (top dose mostly 58.2 µM), most hits filed as inhibitors; actives 0.2% (n = 360,000); AID 720542, 2013; also: nearly all actives have a fitted effect of over 45% in size
#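 AMA1 (3D7) with his tag at 25 nM final met compounds first, then biotinylated RON2 peptide at 25 nM; detection used donor plus acceptor beads, 10 µg/mL apiece, read by AlphaScreen after 30 min at room temperature.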
# A number is an active result; - = inactive; ? = inconclusive; . = not tested or not shown; ! = a repeat was not active; [ ] = remark or other dose. Calls follow the shape of the dose curve; as a rule, active = well fitted curve in the direction sought with a large enough effect; inconclusive = small, poorly fitted or top-dose-only effect, or another doubt; inactive = no such curve, though single readings can be large; an effect the other way counts as inactive or inconclusive.
SMILES,Pf growth 48h,AmpC inh no detg,AmpC detergent,Pf growth 96h,HCV inhibitor,AMA1 RON2 block
Cc1ccc(CN(C)c2nc(-c3cccnc3)nc3ccccc23)o1,?,-,-,12µM,?,-
COc1ccc(CNc2nc3ccccc3s2)cc1OC,-,-,-,?,11.2µM,-
CCCOc1ccccc1/C=C1\SC(N2CCCCC2)=NC1=O,?,-,?,?,10µM,-
CCCNC(=O)c1onc(CSc2ccc(F)c(F)c2)c1C(=O)NCCC,.,.,.,.,?,-
O=C(NCc1ccccc1Br)c1ccc2c(c1)nc1n2CCOC1,.,.,-,.,.,.
O=C(NC(=S)NC1CCS(=O)(=O)C1)c1cccs1 (centres undefined),-,-,-,-,-,-[11.6 µM]
Cc1cc2cc3c(cc2nc1SCC(=O)N1CCN(C(=O)c2ccco2)CC1)OCO3,13µM,-,-,?,?,-
N#Cc1nc(-c2ccc(COc3ccccc3)o2)oc1NCc1cccnc1,.,.,-,.,.,.
Cc1ccc(C2(CCNS(=O)(=O)c3ccc(C)cc3)CCOC(C(C)C)C2)cc1 (centres undefined),?,-,-,?,-,-
COc1ccc(CN2C(=O)C(C)Nc3ncnc(N4CCN(c5ccccn5)CC4)c32)cc1 (centres undefined),.,-,.,.,?,-
COc1ccc(S(=O)(=O)N2CCCCC2)cc1NC(=O)c1ccc([N+](=O)[O-])o1,?,-,-,6.57µM,10µM,-
Cc1cc(C)cc(-c2nnc(SCC(=O)N3CCN(C(=O)c4ccco4)CC3)o2)c1,?,-,-,12µM,?,?
COc1ccc(-c2cc(-c3nnc(COC(=O)C4CC4)o3)c3ccccc3n2)cc1OC,?,-,-,?,?,-
COC(=O)c1c(NC(=O)CCCOc2ccccc2C)sc2c1CCC2,.,.,-,.,.,.
CCOC(=O)C/C(C)=N/NC(=O)CN(c1ccc(Br)cc1)S(=O)(=O)c1ccccc1,-,22µM,-,-,-,-
O=C(CSc1nc2c([nH]c3ccccc32)c(=O)n1-c1cccc(C(F)(F)F)c1)N1CCc2ccccc21,.,.,-,.,.,.
Nc1c(Cl)cc(C2=NCCn3nc4cc(C(F)(F)F)ccc4c32)cc1Cl,?,-,?,?,?,-
CN(C)CCNC(=O)c1onc(CSc2ccc(F)cc2)c1C(=O)NCCN(C)C,13.1µM,-,-,-,?,-
Cc1ccc(-n2c3c(cc(C(=O)Nc4ccccc4C(N)=O)c2=O)C(=O)CC(C)(C)C3)cc1,.,.,-,.,.,.
Cc1cc(C)c(NC(=O)Cn2nc3c(cc2=O)CCCC3)c(C)c1,.,.,-,.,.,.
COc1ccc(OC)c(S(=O)(=O)NCCc2sc(-c3ccc(C)cc3)nc2C)c1,.,.,-,.,.,.
Cc1cc2ccccc2n1-c1ccc(C(=O)N2CCCCC2)s1,.,.,-,.,.,.
Cc1cccc(S(=O)(=O)Nc2cccc(-c3ccc(N4CCCCC4)nn3)c2)c1,.,.,-,.,.,.
CCOC(=O)c1cccc(NC2c3ccccc3C(=O)N2Cc2ccco2)c1 (centres undefined),?,0.89µM,?,-,?,-
CCOc1ccc(-c2csc(NC(=O)CSC3=NC(=O)CN3C(C)=O)n2)c2ccccc12,?,-,-,10.4µM,-,-
SMILES,Pf growth 48h,AmpC inh no detg,AmpC detergent,Pf growth 96h,HCV inhibitor,AMA1 RON2 block
O=C1CCCC2=C1C(c1ccccc1O)C1=C(CCCC1=O)O2,.,-,-,8.3µM,-,-
COC(=O)C1=C(c2ccc(OC(F)(F)F)cc2)C[C@@H]2CC[C@H]1N2C(=O)NC1CC1,?,-,-,5.9µM,?,-
Cc1ccc(-c2nnc3c4ccccc4c(C)nn23)cc1S(=O)(=O)N1CCN(CCO)CC1,0.415µM,-,?,?,-,-
[O-][n+]1c2c(c3c4non(O)c4ccc31)CCCC2,.,10µM,-,12µM,-,-
CC(C)CC(N(C)C)C1(c2ccc(Cl)cc2)CCC1 (centres undefined),-,-,.,-,3.55µM!,-
Cc1ccc(C)c(Oc2cc(NC(=O)CCCn3nc(C)c([N+](=O)[O-])c3C)cc([N+](=O)[O-])c2)c1,?,-,-,?,13µM,-
COc1ccc(CNc2nccs2)cc1OC,-,-,-,11.7µM,-,-
COc1ccc(CCNC(=O)CN2C(=O)COc3ccc(C)cc32)cc1OC,.,.,-,.,.,.
COc1ccc(N=C2SC(CC(=O)Nc3ccccc3)C(=O)N2CCc2ccccn2)cc1 (centres undefined),?,-,-,15µM,-,-
Cc1ccc(C2(CCNCc3ccc(N(C)C)cc3)CCOC(C(C)C)C2)cc1 (centres undefined),?,-,-,-,?,10µM
Cc1nn(-c2ccccc2)c(OC(=O)c2ccccc2Br)c1S(=O)(=O)c1ccccc1,.,.,-,.,.,.
COc1ccc(NC(=O)c2cc(-c3ccc(OC)c(OC)c3)nc3ccccc23)c(OC)c1,?,-,-,10.4µM,?,-
CCN(CC)S(=O)(=O)c1ccc(C(=O)NC2CN3CCC2CC3)cc1 (centres undefined),-[0.00184 µM],-,-,-,-,-
COC(=O)C1=C(c2ccc(F)cc2OCc2ccccc2)C[C@@H]2CC[C@H]1N2C(=O)NCc1cc(C)oc1C(F)(F)F,.,-,.,.,?,-
COc1ccc(-c2oc3ncn4nc(-c5ccccc5OC)nc4c3c2-c2ccc(OC)cc2)cc1,.,.,-,.,.,.
COCCC(=O)Nc1ccc2c(c1)CN(C(=O)CCSC)CC2,-,-,-,-,-,-
CCOC(=O)C1(Cc2cccc(Cl)c2)CCCN(C(=O)c2ccc(C)nc2)C1 (centres undefined),-,-,-,14.7µM,-,-
COc1ccc(CNC(=O)c2cc(-c3ccc(OC)c(OC)c3)nc3n[nH]c(-c4ccc(C)cc4)c23)cc1,.,.,-,.,.,.
Cc1[nH]c(C)c(S(=O)(=O)N2c3ccccc3CC2C)c1C(=O)N1CCCCC1 (centres undefined),-,-,-,15µM,-,-
CCC/C(O)=C1\C(=O)CCCC1=NCCc1c(C)[nH]c2ccccc12,-,-,-,-,-,-
Oc1ccccc1C1SC(c2ccccc2O)SC(c2ccccc2O)S1 (centres undefined),.,.,.,.,?,-
CCOc1ccc(N(C)C(=O)C2CCN(S(=O)(=O)c3c(C)noc3/C=C/c3ccc(C)cc3)CC2)cc1,.,.,-,.,.,.
CCOC(=O)c1cc(-c2ccc(N3CCOCC3)cc2)nn1-c1ccccc1,?,-,-,?,?,-
OC1CCCN(Cc2ccc3ccc4cccc5ccc2c3c45)C1 (centres undefined),?,-,-,?,?,-
Cc1ccc(C)c(N2CCN(S(=O)(=O)c3ccc(-c4cnc(C5CC5)o4)cc3)CC2)c1,.,.,-,.,.,.

# From PubChem BioAssay
